Measured values from the supplement of paper PMC9588786.
Where “and” joins values, the source holds several entries; their conditions need not be identical. Equal entries are not always repeated. Structures can show the parent of a compound that is named as a salt. ± gives the standard deviation of the averaged measurements.

system: HT-1080; assay: relative cell viability with RSL3 co-treatment (fraction of control); higher = stronger protection from RSL3-induced ferroptosis (higher viability); settings: 10 µM
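Further: viability read as CCK-8 absorbance at 450 nm in cells co-exposed to the GPX4 inhibitor RSL3, relative to a 0.01% DMSO vehicle control.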

| Compound | relative cell viability |
| --- | --- |
| CNC(=O)c1nn(C)c2c1C(C)(C)Cc1cnc(Nc3ccc(N4CCN(C)CC4)cc3)nc1-2 | 0.723 ± 0.16 |
| O=C(O)CCC(=O)Nc1ccc(Br)cn1 [Bikinin] | 0.723 ± 0.14 |
| CC(C)(CCCCCC(O)CCCCCC(C)(C)C(=O)O)C(=O)O | 0.843 ± 0.078 |
| CS(=O)(=O)N1CCc2c(-c3cnc(N)nc3)nc(N3CCOCC3)nc21 | 0.85 ± 0.061 |
| COc1cc2ncnc(Oc3cccc(NC(=O)Nc4cc(C(C)(C)C(F)(F)F)on4)c3)c2cc1OC | 0.68 ± 0.17 |
| CCOc1cc2ncc(C#N)c(Nc3ccc(F)c(Cl)c3)c2cc1NC(=O)/C=C/CN(C)C [Pelitinib (EKB-569)] | 0.247 ± 0.081 |
| O=C(Cc1ccc(-c2ccc(OCCN3CCOCC3)cc2)cn1)NCc1ccccc1 | 0.627 ± 0.16 |
| CNC(=O)CN1CCC(Oc2cc3c(Nc4cccc(Cl)c4F)ncnc3cc2OC)CC1 [Sapitinib (AZD8931)] | 0.56 ± 0.095 |
| Clc1ccc(Nc2nnc(Cc3ccncc3)c3ccccc23)cc1 [Vatalanib (PTK787) 2HCl] | 0.827 ± 0.047 |
| O=C(c1ccc(/C=C/c2n[nH]c3ccccc23)cc1)N1CCNCC1 | 0.773 ± 0.076 |
| NC[C@@](O)(c1ccc(Cl)cc1)c1ccc(-c2cn[nH]c2)cc1 | 0.687 ± 0.22 |
| CN(C)CCOc1ccc(-c2nc(-c3ccncc3)c(-c3ccc4c(c3)CC/C4=N\O)[nH]2)cc1 | 0.833 ± 0.1 |
| CCOc1cc(N2CCC(O)CC2)ccc1Nc1ncc2c(n1)N(C)c1ccccc1C(=O)N2C | 0.793 ± 0.015 |
| Cc1cnc(-c2cnc(NCCNc3ccc(C#N)cn3)nc2-c2ccc(Cl)cc2Cl)[nH]1 | 0.55 and 0.457 |
| Nc1nc(N)c(N=O)c(OCC2CCCCC2)n1 | 0.82 ± 0.01 |
| C1=N/C2=N/c3ccc(OCCN4CCCC4)c(c3)COC/C=C/COCc3cccc(c3)C(=C1)N2 [Pacritinib (SB1518)] | 0.467 ± 0.096 |
| NC1(c2ccc(-c3nc4ccn5c(=O)[nH]nc5c4cc3-c3ccccc3)cc2)CCC1 | 0.467 ± 0.1 |
| CN1CCN(c2ccc(-c3ccncc3-c3cc(F)c(O)c(F)c3)cc2)CC1 | 0.48 ± 0.25 |
| C[C@@H](NC(=O)c1ncnc(N)c1Cl)c1ncc(C(=O)Nc2cc(C(F)(F)F)c(Cl)cn2)s1 | 0.6467 ± 0.0058 |

| Compound | relative cell viability |
| --- | --- |
| Cn1cc(C2=C(c3ccc(Cl)cc3Cl)C(=O)NC2=O)c2ccccc21 | 0.8333 ± 0.0058 |
| COc1cc(N2CCC(N3CCN(C)CC3)CC2)ccc1Nc1ncnc(Nc2ccccc2S(=O)(=O)C(C)C)n1 | 0.807 ± 0.023 |
| C=CC(=O)Nc1cccc(Oc2nc(Nc3ccc(N4CCN(C)CC4)cc3)ncc2Cl)c1 | 0.337 ± 0.057 |
| CCOc1cc(C(=O)N2CCC(N3CCN(C)CC3)CC2)ccc1Nc1ncc2c(n1)N(C1CCCC1)c1ccccc1C(=O)N2C | 0.457 ± 0.031 |
| O=C1NC(=O)[C@@H](c2cn3c4c(cccc24)CCC3)[C@@H]1c1c[nH]c2ccccc12 [Tivantinib (ARQ 197)] | 0.64 ± 0.085 |
| Cc1cnc(NC(=O)Nc2cc(Br)c(C)cc2OC[C@@H]2CNCCO2)cn1 | 0.447 ± 0.17 |
| O=c1cc(-c2cccc3c2Sc2ccccc2S3)oc(N2CCOCC2)c1 | 0.57 ± 0.21 |
| CN(C[C@@H]1COCCO1)S(=O)(=O)Nc1ccc2ccc3ncc(-c4cnn(C)c4)cc3c(=O)c2c1 | 0.657 ± 0.25 |
| COc1cc2nccc(Oc3ccc(NC(=O)C4(C(=O)Nc5ccc(F)cc5)CC4)cc3)c2cc1OC [Cabozantinib malate (XL184)] | 0.8 ± 0.017 |
| CN1CCCN(C(=O)c2cccc(-c3ccc(/C=C4/C(=O)Nc5ccc(Cl)cc54)o3)c2)CC1 | 0.743 ± 0.061 |
| O=S(=O)(c1cccc2cnccc12)N1CCCNCC1 [Fasudil (HA-1077) HCl] | 1.13 ± 0.1 |
| CN1CC[C@H](c2c(O)cc(O)c3c(=O)cc(-c4ccccc4Cl)oc23)[C@H](O)C1 [Flavopiridol HCl] | 0.763 ± 0.17 |
| Cc1c(CN2CCN(C(=O)[C@H](C)O)CC2)sc2c(N3CCOCC3)nc(-c3cnc(N)nc3)nc12 [Apitolisib (GDC-0980, RG7422)] | 0.47 ± 0.09 |
| Cc1[nH]nc2ccc(-c3cncc(OC[C@@H](N)Cc4ccccc4)c3)cc12 | 0.59 ± 0.02 |
| COc1ccc(F)c(F)c1C(=O)c1cnc(NC2CCN(S(C)(=O)=O)CC2)nc1N | 0.577 ± 0.15 |
| CCN1CCN(Cc2ccc(-c3cc4c(N[C@H](C)c5ccccc5)ncnc4[nH]3)cc2)CC1 | 0.49 ± 0.02 |
| COc1ccc(-c2nc(N3CCOCC3)c3sc(CN(C)c4ncc(C(=O)NO)cn4)cc3n2)cn1 | 0.577 ± 0.15 |
| CC(C)(C)c1nc(-c2cccc(NS(=O)(=O)c3c(F)cccc3F)c2F)c(-c2ccnc(N)n2)s1 | 0.577 ± 0.11 |
| Cc1ccc(NC(=O)c2cccc(C(C)(C)C#N)c2)cc1Nc1ccc2ncn(C)c(=O)c2c1 | 0.507 ± 0.047 |
